# From PubChem BioAssay (NCI)
# Values joined by “and” are separate entries in the source; they are usually repeats but may differ in a detail not shown here. Equal entries are not always repeated. About 83,000 compounds went through this panel and 20% of them were active in at least one assay; those are over-represented in the sample as a whole.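 Values shown are percent growth following 48 h exposure of cells in 96-well plates to a single concentration of compound; below 10 was considered active.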 Active and inactive are the calls of the source.
# Test system: MDA-MB-468 breast
# Assay: NCI-60 one-dose screen, 48 h (100 = growth as untreated, 0 = no growth, -100 = all killed)
# Details: 10 µM unless noted
row,Structure (SMILES),growth
1,CC(C)(C)c1ccc([I+]c2ccc(C(C)(C)C)cc2)cc1,-26% (active)
2,O=c1c2ccccc2nc(SCCN2CCCCC2)n1CCc1ccccc1,92% (inactive)
3,CC(=O)O[C@H]1CC[C@]2(C)[C@H]3C(=O)C=C4[C@@H]5C[C@](C)(C(=O)N6CCCNCC6)CC[C@]5(C)CC[C@@]4(C)[C@]3(C)CC[C@H]2C1(C)C,-85.2% (active)
4,COc1cc2cc(Oc3ccc(NC(=O)Nc4ccc(Cl)c(Cl)c4)cc3)c(C)nc2cc1OC,-16.7% (active)
5,COc1cc2nc(Cl)nc(Nc3cccc(C4=Nc5c(N)nc(N)nc5NC(c5ccccc5)C4)c3)c2cc1OC (stereo not given),96.5% (inactive)
6,O=C(CCl)Nc1ccc(NC(=O)c2cc(Cl)ccc2O)c(Cl)c1,79.7% (inactive)
7,COC(=O)[C@]12CC[C@@H](C)[C@H](C)[C@@H]1C1=CC[C@@H]3[C@@]4(C)C[C@@H](OC(C)=O)[C@H](OC(C)=O)[C@@](C)(COC(C)=O)[C@@H]4[C@H](O)C[C@@]3(C)[C@]1(C)CC2,-6.62% (active)
8,COc1nc(OC)nc(-c2cc(-c3cc(OC)c(OC)c(OC)c3)no2)n1,104% (inactive)
9,CCOC(=O)C1=C(N)Oc2cc(OC)ccc2C1c1ccc(F)c(F)c1 (stereo not given),-37.8% (active)
10,CO[C@H]1CC(O[C@@H]2/C(C)=C/C[C@@H]3C[C@@H](C[C@]4(C=C[C@H](C)[C@@H](C5CCCCC5)O4)O3)OC(=O)[C@@H]3C=C(C)[C@@H](O)[C@H]4OC/C(=C\C=C\[C@@H]2C)[C@]43O)O[C@@H](C)C1O[C@H]1C[C@H](OC)[C@@H](O)[C@H](C)O1 (stereo not given in full),-72.5% (active)
11,O=C(O)c1c(=O)cccc2ssc12,-50.5% (active)
12,C=C(c1ccc(C(=O)O)cc1)c1cc2c(cc1C)C(C)(C)CCC2(C)C,109% (inactive) and 103% (inactive)
13,CCCC(=O)NC(c1ccc2c(c1)OCO2)c1ccc2cccnc2c1O (stereo not given),-16% (active)
14,CN(C)CN1CCN(c2ccc3nc(-c4ccc5nc(-c6ccc(C(F)(F)F)cc6)[nH]c5c4)[nH]c3c2)CC1,13.7% (inactive)
15,Clc1ccc2c(c1)c(-c1ccccc1)nc1nncn12,110% (inactive)
16,CCCCCCCC12Cc3ccccc3C1=Nc1c(c3ccccc3n1C)C2=O (stereo not given),97.3% (inactive)
17,CCc1ccc(C(c2ccc(CC)cc2)C(Cl)(Cl)CCl)cc1,95.8% (inactive)
18,O=[N+]([O-])c1ccc(N/N=C(\C(=N/Nc2ccc([N+](=O)[O-])cc2[N+](=O)[O-])c2ccccc2)c2ccccc2)c([N+](=O)[O-])c1,86.4% (inactive)

row,Structure (SMILES),growth
1,CC(=O)c1c(-c2ccc(OC(F)(F)F)cc2)nc2ccccn12,94.7% (inactive)
2,O=C(CSc1cc[n+](CCCCO)c2ccccc12)n1ccc2ccccc21,108% (inactive)
3,NC(=O)c1c(NC(=O)c2ccc(C3CCCCC3)cc2)sc2c1CCC(=O)C2,-10.3% (active)
4,COc1ccc(C(=O)N2N=C(c3ccc(Br)cc3)CC2c2cn(-c3ccccc3)nc2-c2ccccc2)cc1 (stereo not given),69% (inactive)
5,Cn1cnc([N+](=O)[O-])c1Sc1ncn[nH]1,73.5% (inactive)
6,CC(C)(C)n1nnnc1C(Nc1nccs1)c1cc2cccc3ccc4cccc1c4c32 (stereo not given),-35.2% (active)
7,O=C1/C(=C\c2ccc(Cl)cc2)CN(C(=O)c2ccccc2)C/C1=C\c1ccc(Cl)cc1,-17.7% (active)
8,CCOC(=O)CC(=O)CSC1=NC2C(NN1)N(C)C(=O)N2C (stereo not given),12.2% (inactive)
9,O=C(Nc1ccc(-c2nc(N3CCOCC3)c3cccn3n2)cc1)Nc1cccnc1,-37.9% (active)
10,CC1=C(C)C(=O)C(Nc2cccc(C(=O)OC(C)(C)C)c2)=C(Cl)C1=O,-23.6% (active)
11,CN(C)C(=O)SC1=C(c2c(Cl)cccc2Cl)C(=O)c2ccccc21,-86.5% (active)
12,CSc1oc(C)nc1[P+](c1ccccc1)(c1ccccc1)c1ccccc1,-4.41% (active)
13,CC(=O)c1ccc(Nc2nccc(-c3ccc4ccccc4c3)n2)cc1,76.8% (inactive)
14,Cc1cccc2c1O/C(=C\c1ccc([N+](=O)[O-])o1)C2=O,-58.1% (active)
15,C[C@H]1OCC2(CCN(c3cnc(C(=O)Nc4cc(F)cc5cccnc45)cn3)CC2)[C@H]1N,-4.2% (active)
16,O=C(O)c1cccc(S(=O)(=O)c2ccccc2)c1,94.7% (inactive)
17,Nc1nc(N)c2c(n1)NC(c1sc(Cl)nc1Cl)CC(c1ccc3c(c1)OCO3)=N2 (stereo not given),-13.3% (active)
